Where “and” joins values, the source holds several entries; their conditions need not be identical. Equal values may be shown once. The panel holds about 79,000 compounds, 15% with a hit somewhere; the sample as a whole holds those more often. The source holds several records for some structures; these can differ, active in one and inactive in another. Calls of active or inactive are those of the source. Cut-off read from the data, not from the text of the source: active = growth inhibition above about 70%; inactive = the rest.
What was measured:
[1] = NCI Yeast Anticancer Drug Screen. Data for the rad52 strain (AID 147);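 note: 0% = growth of vehicle-treated control cultures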; conditions: S. cerevisiae rad52 mutant growth inhibition, stronger effect = higher value
In short: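 DNA repair-defective yeast; compound exposure; growth scored against vehicle controls.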

[2] = NCI Yeast Anticancer Drug Screen. Data for the wt1 strain (AID 149);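 note: 0% = growth of vehicle-treated wt1 cultures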; conditions: S. cerevisiae wt1 strain (SPY 50644) growth inhibition, stronger effect = higher value
In short: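 Measured: growth of wt1 yeast under compound versus vehicle treatment, reported as inhibition.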

[3] = NCI Yeast Anticancer Drug Screen. Data for the rad50EPP+ strain (AID 151);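 note: 0% = growth of vehicle-treated control cultures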; conditions: S. cerevisiae rad50 mutant strain, stronger effect = higher value
In short: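 rad50EPP+ yeast treated with test compounds. Readout: growth vs vehicle control.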

[4] = NCI Yeast Anticancer Drug Screen. Data for the mgt1 strain (AID 153); conditions: S. cerevisiae mgt1 mutant growth inhibition, stronger effect = higher value
In short: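 Growth inhibition relative to vehicle controls was scored for the mgt1 yeast strain after compound exposure.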

[5] = NCI Yeast Anticancer Drug Screen. Data for the rad50 strain (AID 155);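 note: 0% = growth of vehicle-only cultures of the same strain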; conditions: S. cerevisiae rad50 strain growth inhibition, stronger effect = higher value
In short: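 Growth of the mutant yeast was measured after compound exposure and referenced to vehicle-treated cultures.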

[6] = NCI Yeast Anticancer Drug Screen. Data for the mec2-1 strain (AID 157); conditions: S. cerevisiae mec2-1 strain, stronger effect = higher value
In short: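 Growth inhibition is read against vehicle-treated controls after compound exposure of the mec2-1 yeast strain, which is defective in DNA damage repair or cell cycle control.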

[7] = NCI Yeast Anticancer Drug Screen. Data for the rad14 strain (AID 159);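 note: 0% = growth of vehicle-treated control cultures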; conditions: S. cerevisiae rad14 strain growth inhibition, stronger effect = higher value
In short: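 Here, inhibition of yeast growth was measured after compound exposure, using a strain with a genetic defect in DNA damage repair and vehicle-treated cultures as the reference.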

[8] = NCI Yeast Anticancer Drug Screen. Data for the sgs1 mgt1 strain (AID 161);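 note: 0% = growth of cultures given vehicle only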; conditions: S. cerevisiae sgs1 mgt1 strain, stronger effect = higher value
In short: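 Growth of a repair-deficient yeast mutant was monitored after compound treatment and expressed as inhibition relative to vehicle-treated cultures.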

[9] = NCI Yeast Anticancer Drug Screen. Data for the CLN2oe strain (AID 163);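 note: 0% = growth of vehicle-only control cultures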; conditions: S. cerevisiae CLN2oe strain, stronger effect = higher value
In short: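 Compound-treated yeast; growth vs vehicle ctrl = % inhibition. Genetically altered strain (cell-cycle control).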

[10] = NCI Yeast Anticancer Drug Screen. Data for the cln2 rad14 strain (AID 165);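 note: 0% = growth equal to vehicle treated cultures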; conditions: S. cerevisiae cln2 rad14 strain, stronger effect = higher value
In short: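 Growth inhibition, relative to vehicle-treated controls, is the read-out. The test organism is a yeast strain with defined genetic alterations, cln2 rad14.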

[11] = NCI Yeast Anticancer Drug Screen. Data for the bub3 strain (AID 167); conditions: S. cerevisiae bub3 mutant strain, stronger effect = higher value
In short: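 Whole-cell yeast assay. The mutant strain was incubated with compounds, and growth inhibition was determined by comparison with vehicle-treated cells.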

[12] = NCI Yeast Anticancer Drug Screen. Data for the wt2 strain (AID 169);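 note: 0% = growth of vehicle-treated yeast cultures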; conditions: S. cerevisiae wt2 strain growth inhibition, stronger effect = higher value
In short: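 Compound exposure of yeast; growth compared with vehicle controls; inhibition reported.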

[13] = NCI Yeast Anticancer Drug Screen. Data for the sgs1 strain (AID 173);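 note: 0% = growth of vehicle-only control cultures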; conditions: S. cerevisiae sgs1 mutant, stronger effect = higher value
In short: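 Compounds applied to genetically altered yeast; growth compared with vehicle-treated cultures to give % inhibition.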

[14] = NCI Yeast Anticancer Drug Screen. Data for the mlh1 rad18 strain (AID 175); conditions: S. cerevisiae mlh1 rad18 strain growth inhibition, stronger effect = higher value
In short: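 Cells of a genetically altered yeast strain, deficient in DNA damage repair, were treated with compound. Their growth was then compared with that of vehicle-treated cultures to give inhibition.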

[15] = NCI Yeast Anticancer Drug Screen. Data for the rad18 strain (AID 177); conditions: S. cerevisiae rad18 mutant growth inhibition, stronger effect = higher value
In short: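 Compounds are applied to a repair-deficient yeast strain, and growth is compared with that of vehicle-treated cultures to give percent inhibition.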

[16] = at 5.0 µM (retest, dose inferred, filed as 0.5)
[17] = at 50.0 µM (retest, dose inferred, filed as 5.0)

Measured: growth inhibition

O=C(C[n+]1ccc2ccccc2c1)c1ccc2ccccc2c1
inactive: [1]; at 1.2 µM 10% | [1]; at 3.7 µM -1% | [1]; at 11.0 µM 7% | [1]; at 33.0 µM 20% | [2]; at 1.2 µM -6% | [2]; at 3.7 µM -17% | [2]; at 11.0 µM -24% | [2]; at 33.0 µM -22% | [3]; at 1.2 µM -19% | [3]; at 3.7 µM -42% | [3]; at 11.0 µM -35% | [3]; at 33.0 µM -20% | [4]; at 1.2 µM -18% | [4]; at 3.7 µM -7% | [4]; at 11.0 µM -32% | [4]; at 33.0 µM -13% | [5]; at 1.2 µM -20% | [5]; at 3.7 µM -26% | [5]; [16] 51% | [5]; at 11.0 µM -30% | [5]; at 33.0 µM -7% | [6]; at 1.2 µM -37% | [6]; at 3.7 µM -23% | [6]; [16] 64% | [6]; at 11.0 µM -77% | [6]; at 33.0 µM -41% | [6]; at 50.0 µM -5.2% and 39.1% | [7]; at 1.2 µM -45% | [7]; at 3.7 µM -44% | [7]; at 11.0 µM -36% | [7]; at 33.0 µM 11% | [8]; [16] -46% | [8]; at 50.0 µM -9.25% and 61.6% | [9]; at 1.2 µM 8% | [9]; at 3.7 µM -9% | [9]; at 11.0 µM 1% | [9]; at 33.0 µM 13% | [10]; [16] 19% | [11]; at 1.2 µM -19% | [11]; at 3.7 µM -12% | [11]; [16] -4% | [11]; at 11.0 µM -27% | [11]; at 33.0 µM -15% | [11]; [17] 51% | [12]; at 1.2 µM -37% | [12]; at 3.7 µM -25% | [12]; at 11.0 µM -53% | [12]; at 33.0 µM -18% | [13]; at 1.2 µM -30% | [13]; at 3.7 µM -34% | [13]; at 11.0 µM -34% | [13]; at 33.0 µM -26% | [14]; [16] 68% | [14]; at 50.0 µM -11.2% and 69.5% | [15]; at 1.2 µM -21% | [15]; at 3.7 µM -24% | [15]; at 11.0 µM -15% | [15]; at 33.0 µM -3%
active: [1]; at 100.0 µM 99% | [2]; at 100.0 µM 97% | [3]; at 100.0 µM 74% | [4]; at 100.0 µM 98% | [5]; [17] 100% | [5]; at 100.0 µM 98% | [6]; [17] 99% | [6]; at 100.0 µM 98% | [7]; at 100.0 µM 97% | [8]; [17] 77% | [9]; at 100.0 µM 99% | [10]; [17] 81% | [11]; at 100.0 µM 98% | [12]; at 100.0 µM 97% | [13]; at 100.0 µM 97% | [14]; [17] 100% | [15]; at 100.0 µM 99%
-28.4% (inactive) and 85.2% (active): [5]; at 50.0 µM
-32.4% (inactive) and 71.7% (active): [11]; at 50.0 µM
-10% (inactive) and 71.2% (active): [10]; at 50.0 µM

Reference: PubChem BioAssay (NCI)
